Assay [1] is described as follows: qHTS to identify inhibitors of the type 1 interferon - major histocompatibility complex class I in skeletal muscle: primary screen against the NCATS Pharmaceutical Collection (AID 1347407).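 Note: luminescence of HiBiT knocked into endogenous HLA-B as interferon-induced MHC class I level.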 Note: potency is the fitted concentration of half-maximal effect. The method, boiled down:
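HLA-B HiBiT myoblasts, dexamethasone-free growth medium + 4 ng/ml IFN-b; compounds pinned 1 h after seeding, […] from 46 uM; 24 h, 37 C, 5% CO2; lytic HiBiT detection, 10 min RT, luminescence.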

Assay [2] in a line: qHTS to identify inhibitors of the type 1 interferon - major histocompatibility complex class I in skeletal muscle: primary screen against the NCATS Mechanism Interrogation Plate v5.0 (MIPE) Libary (AID 1347411). Note: potency is the fitted concentration of half-maximal effect; nearly all actives have a fitted effect of over 65% in size. The procedure, abridged: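 HLA-B HiBit myoblasts, dexamethasone-free medium + 4 ng/ml IFN-b, 24 h compound, 11-pt 1:3 from 46 uM final. Readout: Nano-Glo HiBiT lytic luminescence after 10 min lysis, RT.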

The target in assay [3] is Protein phosphatase 1D (Homo sapiens) (UniProt O15297). Nature of the assay: RapidFire Mass Spectrometry qHTS Assay for Modulators of WT P53-Induced Phosphatase 1 (WIP1) (AID 1347424). Note: series mostly up to about 63 µM. The method, boiled down: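 RapidFire MS readout of dephosphorylated VEPPL-S-QETFS product, with 1 uM isotope-labelled peptide standard. Reaction: 10 nM WIP1, 2 uM phosphopeptide substrate, 5 min, room temperature, after 1 h compound preincubation; stopped with 0.5% formic acid.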
Protein phosphatase 1D (Homo sapiens), sequence (O15297 whole entry, looked up): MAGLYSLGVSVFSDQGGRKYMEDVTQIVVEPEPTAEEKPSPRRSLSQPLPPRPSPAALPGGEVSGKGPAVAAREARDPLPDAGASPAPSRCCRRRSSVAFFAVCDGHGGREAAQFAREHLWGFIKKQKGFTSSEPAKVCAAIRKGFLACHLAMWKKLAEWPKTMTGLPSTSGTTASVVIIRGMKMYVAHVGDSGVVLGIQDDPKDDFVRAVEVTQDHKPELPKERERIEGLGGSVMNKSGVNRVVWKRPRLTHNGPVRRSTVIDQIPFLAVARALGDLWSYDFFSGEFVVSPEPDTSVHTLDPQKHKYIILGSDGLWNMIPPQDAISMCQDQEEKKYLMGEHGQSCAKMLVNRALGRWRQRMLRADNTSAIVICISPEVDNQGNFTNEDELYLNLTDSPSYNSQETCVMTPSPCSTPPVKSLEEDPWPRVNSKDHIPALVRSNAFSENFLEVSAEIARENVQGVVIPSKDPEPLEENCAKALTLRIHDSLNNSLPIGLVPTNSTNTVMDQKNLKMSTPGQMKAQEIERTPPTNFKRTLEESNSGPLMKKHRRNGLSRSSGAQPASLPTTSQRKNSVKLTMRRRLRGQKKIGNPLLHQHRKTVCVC

Assay [4] has the same target. In words: Rhodamine-PBP qHTS Assay for Modulators of WT P53-Induced Phosphatase 1 (WIP1) (AID 1347425). The procedure, abridged:
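5 nM WIP1 + 10 uM Rh-PBP, 50 mM Tris pH 7.5, 30 mM MgCl2, 1 mM TCEP, 0.1 mM EGTA, BSA; cpds pinned, 1 hr RT; + 10 uM phosphopeptide; fluorescence 1-min reads x 11 min; delta = f1 - f0.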

In assay [5] the target is Calcium and integrin-binding protein 1 (Homo sapiens) (UniProt Q99828). In words: Primary qHTS for Identification of Calcium Integrin Binding Protein 1 (CIB1) Competitor (AID 1508620). Note: top concentration of the series differs between compounds. The method, boiled down: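 Fluorescence polarization competition: GST-tagged CIB1 (1 uM final) preincubated with compound 15 min at room temperature, then FITC-labelled alphaIIb peptide (100 nM final) added. After 15 min at room temperature, polarization read at Ex 480/Em 540.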
Calcium and integrin-binding protein 1 (Homo sapiens), sequence (Q99828 whole entry, looked up): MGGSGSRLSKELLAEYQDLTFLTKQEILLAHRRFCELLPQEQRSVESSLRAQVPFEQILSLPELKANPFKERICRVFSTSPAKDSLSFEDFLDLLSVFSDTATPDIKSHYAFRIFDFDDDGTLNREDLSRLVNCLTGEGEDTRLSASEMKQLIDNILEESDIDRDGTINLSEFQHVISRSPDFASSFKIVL

A short description of assay [6]: Counterscreen qHTS for small molecule stabilizers of the endoplasmic reticulum resident proteome: GLuc-NoTag assay (AID 1508627). Note: potency is the fitted concentration of half-maximal effect. The procedure, abridged: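 Counterscreen line: SH-SY5Y-GLuc-NoTag. Seed, 5 h; compound, 19 h; thapsigargin 100 nM, 4 h; 37C/5% CO2. Readout: secreted GLuc luminescence, coelenterazine 0.07x final, no lysis.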
Assay [7] is described as follows: Confirmatory qHTS for small molecule stabilizers of the endoplasmic reticulum resident proteome: Secreted ER Calcium Modulated Protein (SERCaMP) assay (AID 1508628). Note: nearly all actives have a fitted effect of over 40% in size. Note: potency is the fitted concentration of half-maximal effect. The procedure, abridged:
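GLuc-SERCaMP-expressing SH-SY5Y cells, pretreated 16 h with compound, are challenged with thapsigargin to empty ER calcium stores; after 4 h, coelenterazine is added directly to the medium and luminescence is imaged.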

A short description of assay [8]: Primary qHTS for inhibitors of SARS-S pseudo-typed particle cell entry (AID 1479145; calls by dose curve; note: nearly all actives have a fitted effect of over 45% in size).
Assay [9] can be described thus: Primary qHTS for Huh7 cytotoxicity: counterscreen for inhibitors of MERS-S pseudotyped particle cell entry (AID 1479147; calls by dose curve).
The nature of assay [10]: Primary qHTS for inhibitors of MERS-S pseudo-typed particle cell entry (AID 1479149; calls by dose curve; note: nearly all actives have a fitted effect of over 60% in size).
Assay [11] can be described thus: Primary qHTS for Vero E6 cytotoxicity: counterscreen for inhibitors of SARS-S pseudo-typed particle cell entry (AID 1479150; calls by dose curve).
The nature of assay [12]: Primary qHTS for inhibitors of La Crosse Virus (LACV) - induced cell death in SH-SY5Y cells (AID 1508616).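 Note: top concentration of the series differs between compounds; higher means more rescue of cells from virus-induced death.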 The procedure, abridged: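 Cytopathicity rescue screen: compounds pinned onto SH-SY5Y cells, which are then infected with LACV (MOI 0.01) and held 6 days at 37C. Percent activity is scaled between infected DMSO control and uninfected DMSO control.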

Values joined by “and” are separate entries in the source; they are usually repeats but may differ in a detail not shown here. Identical values can stand only once. Inconclusive results are not listed. Active and inactive are the calls of the source. Unless noted, calls come from the whole dose curve; as a rule, active = well fitted curve in the direction sought with a large enough effect; inconclusive = small, poorly fitted or top-dose-only effect, or another doubt; inactive = no such curve, though single readings can be large; an effect the other way counts as inactive or inconclusive.

In the case of `C[C@@H]1C[C@@H]([C@H](O)CC2CC(=O)NC(=O)C2)C(=O)[C@@H](C)C1`, the Potency is 374 nM (active) in assay [1]; 262 nM (active) in assay [2]; 1.58 µM (active) and 1.12 µM (active) in [6]; 224 nM (active) in assay [7]. The Potency entry in [3] and in assay [5] was “inactive” in each case. In assay [4], the compound was called inactive.

Consider `CNC(C)Cc1ccccc1OC` (centres undefined), for which the Potency result in assay [1], in assay [3], in assay [8], in assay [9], in [10] and in assay [11] was “inactive” in each case. In addition, in assay [5], the Potency result was “inactive”. Besides, the call in assay [4] was inactive.

As to `O=c1n(Cl)c(=O)n(Cl)c(=O)n1Cl`, the Potency result in assay [1], in [3], in assay [8], in [9], in [11] and in assay [5] was “inactive” in each case. The call in assay [4] and in assay [12] was inactive.

For the compound `COP(=O)(OC)OC=C(Cl)Cl`, the Potency entry in assay [1], in assay [3], in assay [8], in [9], in assay [10] and in assay [11] was “inactive” in each case. Besides, the Potency result in assay [5] was “inactive”. In addition, the call in assay [4] and in assay [12] was inactive.

For `COP(=O)(OC)C(O)C(Cl)(Cl)Cl` (centres undefined), the Potency result in [1], in assay [3], in assay [8], in [9], in assay [10] and in assay [11] was “inactive” in each case. Besides, the Potency entry in assay [5] was “inactive”. The outcome in assay [4] and in [12] was inactive.

`CCCC[N+]1(C)[C@@H]2CC(OC(=O)[C@H](CO)c3ccccc3)C[C@H]1[C@@H]1O[C@@H]12` (some centres undefined): the Potency result in assay [1], in [3], in [8], in [9], in [10] and in [11] was “inactive” each time. The Potency result in assay [5], in [6] and in assay [7] was “inactive” in each case. The outcome in [4] was inactive.

`Cc1cccc(Cc2cnc[nH]2)c1C`: the Potency entry in assay [1], in [3], in assay [8], in assay [9], in assay [10] and in assay [11] was “inactive” throughout. In assay [5], the Potency result was “inactive”. Further, the call in assay [4] and in [12] was inactive.

In the case of `COP(=S)(OC)Oc1ccc(S(N)(=O)=O)cc1`, the Potency entry in assay [1], in [3], in assay [8], in assay [9], in assay [10] and in assay [11] was “inactive” throughout. For the same compound, the Potency result in [5] is “inactive”. Further, the compound was called inactive in assay [4] and in [12].

Regarding `N#Cc1nn(-c2c(Cl)cc(C(F)(F)F)cc2Cl)c(N)c1S(=O)C(F)(F)F` (centres undefined), the Potency entry in assay [1], in assay [3], in assay [8], in assay [9], in assay [11] and in [5] was “inactive” throughout. Also, the compound was called inactive in [4] and in [12].

`Cc1c(Cl)c(=O)oc2cc(OP(=O)(OCCCl)OCCCl)ccc12`: the Potency entry in assay [1], in assay [3], in assay [8], in assay [9], in [10] and in assay [11] was “inactive” throughout. For the same compound, the Potency result in [5], in assay [6] and in assay [7] was “inactive” throughout. Also, the compound was classed as inactive in assay [4].

As to `Nc1ccccc1C(=O)OCC(O)CO` (centres undefined), the Potency result in assay [1], in assay [3], in assay [8], in assay [9], in [10] and in assay [11] was “inactive” throughout. The Potency entry in assay [5] was “inactive”. Moreover, the call in [4] was inactive.

For `CC1=C2[C@H]3OC(=O)[C@@H](C)[C@@H]3CC[C@@]2(C)C=CC1=O`, the Potency result in assay [1], in assay [3], in assay [8], in assay [9], in assay [10] and in assay [11] was “inactive” each time. Further, the Potency result in assay [5] is “inactive”. In addition, the compound was called inactive in assay [4] and in assay [12].

For the origin of these results see PubChem BioAssay (NCATS).
